IDE exosite FP – exo-site inhibitors of human insulin-degrading enzyme; hit rate 6.3% among 17,000; z-score at 20 µM; P14735; purified IDE, FL-6b probe fluorescence polarization; hits give low values;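 active = z-score of -3 or lower, meaning strong loss of probe binding signal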;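 note: His-tagged human IDE residues 42-1019 made in E. coli with 30 nM FL-6b probe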
Target sequence (P14735 42-1019 limits assumed): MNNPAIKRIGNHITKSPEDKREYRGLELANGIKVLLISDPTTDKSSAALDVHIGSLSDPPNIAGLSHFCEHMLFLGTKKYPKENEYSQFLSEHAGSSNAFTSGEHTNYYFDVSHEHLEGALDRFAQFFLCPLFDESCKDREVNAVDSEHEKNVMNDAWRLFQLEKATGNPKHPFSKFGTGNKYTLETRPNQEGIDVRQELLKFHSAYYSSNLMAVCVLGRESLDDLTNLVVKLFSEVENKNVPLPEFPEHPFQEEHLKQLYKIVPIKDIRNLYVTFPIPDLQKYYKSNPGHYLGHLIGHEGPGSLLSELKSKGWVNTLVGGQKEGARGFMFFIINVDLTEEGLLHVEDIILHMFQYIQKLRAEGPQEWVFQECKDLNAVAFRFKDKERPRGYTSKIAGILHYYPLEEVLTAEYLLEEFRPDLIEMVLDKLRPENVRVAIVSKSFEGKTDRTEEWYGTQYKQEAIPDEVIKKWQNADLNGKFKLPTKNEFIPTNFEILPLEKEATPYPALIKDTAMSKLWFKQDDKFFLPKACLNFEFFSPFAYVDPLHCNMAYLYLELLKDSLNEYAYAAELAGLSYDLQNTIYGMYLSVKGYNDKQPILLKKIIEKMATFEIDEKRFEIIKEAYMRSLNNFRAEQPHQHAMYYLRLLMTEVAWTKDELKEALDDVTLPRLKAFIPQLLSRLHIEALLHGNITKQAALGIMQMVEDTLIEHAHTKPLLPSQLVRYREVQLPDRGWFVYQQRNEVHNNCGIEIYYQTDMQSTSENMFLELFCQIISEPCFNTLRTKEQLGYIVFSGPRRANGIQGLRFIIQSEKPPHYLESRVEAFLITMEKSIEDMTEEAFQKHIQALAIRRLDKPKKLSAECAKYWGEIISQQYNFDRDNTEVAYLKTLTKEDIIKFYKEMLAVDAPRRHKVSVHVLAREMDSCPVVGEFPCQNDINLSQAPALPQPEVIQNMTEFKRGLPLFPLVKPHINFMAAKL
Each line names hits and unclear results; the compound was inactive in the other large screens. The full list was thinned out, with hits kept by preference.

O=C(NCC[C@H]1CC[C@@H](NC(=O)c2ccccc2F)[C@H](CO)O1)c1cnccn1	none
O=C(CN1CCOCC1)N1CCCCN2[C@H](CO)[C@@H](c3ccc(-c4ccccc4F)cc3)[C@H]2C1	none
CCC(=O)N1CCCCN2[C@H](C1)[C@H](c1ccc(C#CCOC)cc1)[C@@H]2CO	none
OC[C@H]1[C@@H](c2ccc(C3=CCCC3)cc2)[C@@H]2CN(Cc3ccncc3)CCCCN12	none
COc1cccc(-c2ccc([C@@H]3[C@H]4CN(C(=O)NC(C)C)CC(=O)N4[C@H]3CO)cc2)c1	IDE exosite FP -12
CN(C)CC(=O)N1[C@H](CO)[C@H](c2ccc(-c3ccccc3F)cc2)[C@@H]1C#N	none
CO[C@H]1CN(C)C(=O)c2cc(NC(=O)c3ccc(F)cc3)ccc2OC[C@@H](C)N(C(=O)CC2CC2)C[C@@H]1C	none
CN1CCCCN2[C@H](CO)[C@@H](c3ccc(/C=C/c4ccccc4)cc3)[C@H]2C1	IDE exosite FP -5.4
COCC#Cc1ccc([C@H]2[C@H]3CN(C(=O)c4cccnc4)CC(=O)N3[C@H]2CO)cc1	none
COc1ccc(C#Cc2ccc([C@H]3[C@H](CO)N4C(=O)CN(C(=O)c5ccc(F)cc5)C[C@@H]34)cc2)cc1	none
COc1ccccc1NC(=O)N1CC(=O)N2[C@H](CO)[C@H](c3ccc(C#CC4CC4)cc3)[C@H]2C1	none
CCCC#Cc1ccc([C@@H]2[C@@H](CO)N3C(=O)CN(C(=O)Nc4ccc(F)cc4)C[C@H]23)cc1	none
Cc1ccccc1S(=O)(=O)N1CCCCN2[C@@H](CO)[C@H](c3ccc(-c4cncnc4)cc3)[C@@H]2C1	none
CCC(=O)N1CCCCN2[C@H](CO)[C@H](c3ccc(C#Cc4ccccc4)cc3)[C@@H]2C1	IDE exosite FP -8.8
Cc1noc(C)c1NC(=O)N1C[C@H](O)COC[C@@H]2O[C@H](CC(=O)N[C@@H]3CCN(Cc4ccccc4)C3)CC[C@H]21	none
COc1cccc(-c2ccc([C@@H]3[C@H]4CN(C(=O)C5CCCCC5)CC(=O)N4[C@H]3CO)cc2)c1	IDE exosite FP -7.61
O=C(Nc1ccccc1F)N1CC(=O)N2[C@H](C1)[C@@H](c1ccc(C#Cc3ccc(F)cc3)cc1)[C@@H]2CO	none
Cc1cccc(-c2ccc([C@H]3[C@@H](CO)N4CCCCN(CCC(F)(F)F)C[C@@H]34)cc2)c1	none
C/C=C/c1ccc([C@H]2[C@@H](CN(C)C(=O)CC)N(C(=O)C3CC3)[C@H]2CO)cc1	none
CCCNC(=O)N1CCC2(CC1)CN(C(=O)COC)[C@H](CO)c1[nH]c3cc(OC)ccc3c12	none
Cc1ccccc1S(=O)(=O)N1CCCCN2[C@H](CO)[C@@H](c3ccc(-c4cccnc4)cc3)[C@@H]2C1	IDE exosite FP -11.6
CC(C)C#Cc1ccc([C@@H]2[C@H](C#N)N(C(=O)CN(C)C)[C@H]2CO)cc1	none
C/C=C/c1ccc([C@H]2[C@@H](CO)N(C(C)=O)[C@@H]2CNC(=O)NCCC)cc1	none
COc1ccccc1C#Cc1ccc([C@@H]2[C@@H](CO)N(C(=O)C3CCCCC3)[C@H]2C#N)cc1	none
COc1ccc(-c2ccc([C@@H]3[C@H](CO)N4C(=O)CNC[C@@H]34)cc2)cc1	none
CC(C)CN(C[C@@H]1N[C@@H](CO)[C@@H]1c1ccccc1)C(=O)CN(C)C	none
Cc1noc(C)c1S(=O)(=O)Nc1ccc2c(c1)CC(=O)N([C@H](C)CO)C[C@@H](C)[C@H](CN(C)Cc1ccc(Oc3ccccc3)cc1)O2	none
CN1C(=O)c2cc(NC(=O)c3cnccn3)ccc2OC[C@@H]2O[C@H](CC(=O)N[C@H]3CCN(Cc4ccccc4)C3)CC[C@@H]21	none
O=C(c1ccccc1)N1CC(=O)N2[C@@H](CO)[C@H](c3ccc(C#Cc4ccccc4)cc3)[C@@H]2C1	IDE exosite FP -3.8
CN(C)C(=O)c1ccc(-c2ccc([C@@H]3[C@H](CO)N4C(=O)CN(C(=O)C5CCCCC5)C[C@@H]34)cc2)cc1	none
Cc1ccccc1S(=O)(=O)N1CCCCN2[C@@H](CO)[C@@H](c3ccc(-c4cncnc4)cc3)[C@@H]2C1	IDE exosite FP -4.33
CC(C)CC#Cc1ccc([C@@H]2[C@H](CO)N3C(=O)CN(C(=O)Cc4ccccc4)C[C@@H]23)cc1	none
COc1cccc(C(=O)Nc2ccc3c(c2)C(=O)N(C)[C@@H]2CC[C@@H](CC(=O)N[C@@H](C)c4ccccc4)O[C@@H]2CO3)c1	none
COc1ccccc1-c1ccc([C@H]2[C@@H](CO)N3CCCCN(C(=O)c4cccnc4)C[C@@H]23)cc1	none
O=C(Cc1ccccc1)N1CC(=O)N2[C@@H](CO)[C@@H](c3ccc(C#CCc4ccccc4)cc3)[C@@H]2C1	IDE exosite FP -3.96
C[C@@H]1CCCCO[C@H](CN(C)C(=O)c2ccncc2)[C@H](C)CN([C@H](C)CO)C(=O)c2cc(NS(=O)(=O)c3cccs3)ccc2O1	none
C[C@H]1CCCCO[C@H](CN(C)C(=O)Nc2cccc3ccccc23)[C@@H](C)CN([C@@H](C)CO)C(=O)c2cc(NC(=O)CCC(F)(F)F)ccc2O1	none
Cc1cccc(-c2ccc([C@@H]3[C@@H](CO)N4CCCCN(S(=O)(=O)c5ccccc5F)C[C@@H]34)cc2)c1	IDE exosite FP -27.2
O=C(c1cccc(F)c1)N1CC(=O)N2[C@H](CO)[C@@H](c3ccc(-c4ccccc4)cc3)[C@H]2C1	none
CCCNC(=O)N1[C@H](C#N)[C@@H](c2ccccc2-c2ccccc2F)[C@@H]1CO	none
CN1C(=O)c2cc(NC(=O)c3cnccn3)ccc2OC[C@@H]2O[C@H](CC(=O)N[C@H]3CCN(Cc4ccccc4)C3)CC[C@H]21	none
CC(C)N(C[C@@H]1[C@H](c2ccccc2)[C@@H](CO)N1S(C)(=O)=O)C(=O)CN(C)C	none
O=C(c1cccnc1)N1CC(=O)N2[C@H](CO)[C@@H](c3ccc(-c4cccnc4)cc3)[C@H]2C1	none
Cc1cccc(S(=O)(=O)N2CCCCN3[C@H](C2)[C@H](c2ccc(-c4cccnc4)cc2)[C@@H]3CO)c1	none
CC(C)C#Cc1ccc([C@H]2[C@H]3CN(C(=O)c4ccc5c(c4)OCO5)CCCCN3[C@H]2CO)cc1	none
CO[C@H](CN(C)Cc1ccc2c(c1)OCO2)[C@@H](C)CN(C(=O)Nc1ccc(F)cc1)[C@H](C)CO	none
CCCNC(=O)N1CC(=O)N2[C@H](C1)[C@H](c1ccc(C#Cc3ccc(F)cc3)cc1)[C@@H]2CO	none
CC(=O)N1[C@H](CO)[C@H](c2ccc(C3=CCCC3)cc2)[C@@H]1CNC(=O)CC1CC1	none
C/C=C/c1ccc([C@H]2[C@H](CO)N3C(=O)CN(C(=O)Nc4ccc(OC)cc4)C[C@@H]23)cc1	none
CCCNC(=O)N1CC(=O)N2[C@H](CO)[C@@H](c3ccc(C#Cc4cccc(F)c4)cc3)[C@H]2C1	IDE exosite FP -3.68
CCCNC(=O)N1CC(=O)N2[C@H](CO)[C@H](c3ccc(C#Cc4ccc(F)cc4)cc3)[C@H]2C1	none
CN1C(=O)c2cc(NC(=O)c3cccc(F)c3)ccc2OC[C@@H]2O[C@H](CC(=O)NCc3ccccc3Cl)CC[C@@H]21	none
O=C(c1cccc(F)c1)N1CC(=O)N2[C@H](CO)[C@@H](c3ccc(-c4ccccc4)cc3)[C@@H]2C1	none
CCC(=O)N1[C@H](CNC(=O)COC)[C@@H](c2ccc(-c3ccccc3)cc2)[C@@H]1CO	IDE exosite FP -3.5
CO[C@@H]1CC[C@@H]2CCOc3c(C#N)cccc3C(=O)N(C)C[C@H](c3ccccc3)CC(=O)N(C)C[C@H]1O2	none
COc1cccc(-c2ccc([C@H]3[C@H]4CN(C(=O)C5CCCCC5)CC(=O)N4[C@H]3CO)cc2)c1	IDE exosite FP -3.39
COc1ccc([C@@H]2CC=CC[C@H](C)Oc3ccccc3C(=O)N(C)[C@@H](C(C)C)C(=O)N2)c(OC)c1 (mixture of isomers)	none
COC(=O)c1ccc(CN2CC(=O)N3[C@H](CO)[C@@H](c4ccc(-c5ccc(OC)cc5)cc4)[C@H]3C2)cc1	none
CO[C@H]1CN(C)C(=O)c2cccc(C#N)c2OCC[C@H]2CC[C@@H](OC)[C@H](CN(C)C(=O)[C@@H]1C)O2	none

Screens deposited in PubChem by Broad Institute.
